PubChem BioAssay AID1159580 (chemical genetic matrix, 2015)
Several values for one entry are separate records, joined by “and”; a condition that tells them apart may be missing. Equal entries are not always repeated. In all, about 5,500 compounds went through this assay and about 2,000 (36%) were called active. Roughly 18% stayed inconclusive and do not appear here. No stated cut-off is given here; in the data, active means normalized growth mostly below about 0.91 (no sharp cut-off); inconclusive means no clear call, values can overlap the other calls; inactive means mostly above about 0.92. The list shows a part of the results. Where a structure was tested more than once in an assay, its records may differ in their call.

Assay: chemical genetic growth profiling, strain panel (AID 1159580);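 further: tested at 20 µM; growth read once vehicle control cultures reached saturation at 30 °C; 1 = growth at the plate median or of vehicle wells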
Conditions: S. cerevisiae deletion strains, growth OD

## O=C1c2c(O)ccc(O)c2C(=O)c2c(NCCNCCO)ccc(NCCNCCO)c21
Locus YAL013W, strain DEP1, stronger effect = lower value
  normalized growth: 0.968 (inactive) and 0.9 (active)
Locus YAL021C, strain ccr4, stronger effect = lower value
  normalized growth: 0.499 (active)
Locus YAL026C, strain drs2, stronger effect = lower value
  normalized growth: 0.363 (active)
Locus YAL030W, strain snc1, stronger effect = lower value
  normalized growth: 0.839 (active)
Locus YAL040C, strain CLN3, stronger effect = lower value
  normalized growth: 1.06 (inactive)
Locus YBL061C, strain skt5, stronger effect = lower value
  normalized growth: 0.81 (active)
Locus YBR009C, strain hhf1, stronger effect = lower value
  normalized growth: 0.831 (active)
Locus YBR021W, strain FUR4, stronger effect = lower value
  normalized growth: 0.941 (inactive)
Locus YBR023C, strain chs3, stronger effect = lower value
  normalized growth: 0.868 (active)
Locus YBR171W, strain sec66, stronger effect = lower value
  normalized growth: 0.911 (inactive)
Locus YBR229C, strain ROT2, stronger effect = lower value
  normalized growth: 1.03 (inactive)
Locus YBR231C, strain swc5, stronger effect = lower value
  normalized growth: 0.84 (active)
Locus YBR279W, strain paf1, stronger effect = lower value
  normalized growth: 0.669 (active)
Locus YCL011C, strain gbp2, stronger effect = lower value
  normalized growth: 0.894 (active)
Locus YCL016C, strain dcc1, stronger effect = lower value
  normalized growth: 0.385 (active)
Locus YCL029C, strain bik1, stronger effect = lower value
  normalized growth: 1.01 (inactive)
Locus YCL061C, strain MRC1 (second series), stronger effect = lower value
  normalized growth: 0.983 (inactive)
Locus YCL061C, strain MRC1, stronger effect = lower value
  normalized growth: 0.868 (active)
Locus YCL069W, strain vba3, stronger effect = lower value
  normalized growth: 0.946 (inactive)
Locus YCR088W, strain abp1, stronger effect = lower value
  normalized growth: 0.828 (active)
Locus YDL005C, strain med2, stronger effect = lower value
  normalized growth: 1.12 [resistant] (active)
Locus YDL035C, strain GPR1, stronger effect = lower value
  normalized growth: 0.976 (inactive)
Locus YDL040C, strain nat1, stronger effect = lower value
  normalized growth: 1.03 (inactive)
Locus YDL074C, strain BRE1, stronger effect = lower value
  normalized growth: 0.897 (inactive)
Locus YDL101C, strain DUN1, stronger effect = lower value
  normalized growth: 1.01 (inactive)
Locus YDL134C, strain PPH21, stronger effect = lower value
  normalized growth: 0.977 (inactive)
Locus YDL185W, strain tfp1, stronger effect = lower value
  normalized growth: 0.943 (inactive)
Locus YDL192W, strain arf1, stronger effect = lower value
  normalized growth: 0.889 (active)
Locus YDR001C, strain nth1, stronger effect = lower value
  normalized growth: 1.01 (inactive)
Locus YDR069C, strain doa4, stronger effect = lower value
  normalized growth: 0.684 (active)
Locus YDR101C, strain arx1, stronger effect = lower value
  normalized growth: 1.04 (inactive)
Locus YDR137W, strain rgp1, stronger effect = lower value
  normalized growth: 0.572 (active)
Locus YDR150W, strain NUM1, stronger effect = lower value
  normalized growth: 0.993 (inactive)
Locus YDR159W, strain sac3, stronger effect = lower value
  normalized growth: 0.788 (active)
Locus YDR162C, strain NBP2, stronger effect = lower value
  normalized growth: 0.921 (inactive)
Locus YDR195W, strain ref2
  normalized growth: 0.764 (active)
Locus YDR297W, strain sur2, stronger effect = lower value
  normalized growth: 0.885 (active)
Locus YDR318W, strain mcm21, stronger effect = lower value
  normalized growth: 0.982 (inactive)
Locus YDR334W, strain swr1, stronger effect = lower value
  normalized growth: 0.981 (inactive)
Locus YDR335W, strain msn5, stronger effect = lower value
  normalized growth: 0.821 (active)
Locus YDR363W, strain ESC2, stronger effect = lower value
  normalized growth: 0.919 (inactive)
Locus YDR388W, stronger effect = lower value
  normalized growth: 0.892 (active)
Locus YDR392W, strain spt3, stronger effect = lower value
  normalized growth: 1.28 [resistant] (active)
Locus YDR502C, strain sam2, stronger effect = lower value
  normalized growth: 0.983 (inactive)
Locus YEL003W, strain gim4, stronger effect = lower value
  normalized growth: 0.878 (active)
Locus YEL037C, strain rad23, stronger effect = lower value
  normalized growth: 0.818 (active)
Locus YEL061C, strain CIN8 (second series), stronger effect = lower value
  normalized growth: 0.896 (active)
Locus YEL061C, strain CIN8, stronger effect = lower value
  normalized growth: 1.02 (inactive)
Locus YER002W, strain NOP16, stronger effect = lower value
  normalized growth: 1.05 (inactive)
Locus YER015W, strain faa2, stronger effect = lower value
  normalized growth: 0.865 (active)
Locus YER016W, strain bim1, stronger effect = lower value
  normalized growth: 0.793 (active)
Locus YER110C, stronger effect = lower value
  normalized growth: 1.07 (inactive)
Locus YER111C, strain swi4, stronger effect = lower value
  normalized growth: 0.397 (active)
Locus YER155C, strain BEM2 (second series), stronger effect = lower value
  normalized growth: 0.965 (inactive)
Locus YER155C, strain BEM2, stronger effect = lower value
  normalized growth: 1.04 (inactive)
Locus YER167W, strain BCK2, stronger effect = lower value
  normalized growth: 0.96 (inactive)
Locus YFR010W, strain ubp6, stronger effect = lower value
  normalized growth: 0.564 (active)
Locus YGL078C, strain dbp3, stronger effect = lower value
  normalized growth: 0.942 (inactive)
Locus YGL086W, strain mad1, stronger effect = lower value
  normalized growth: 1.01 (inactive)
Locus YGL167C, strain pmr1, stronger effect = lower value
  normalized growth: 0.619 (active)
Locus YGL173C, strain kem1, stronger effect = lower value
  normalized growth: 0.57 (active)
Locus YGL227W, strain vid30, stronger effect = lower value
  normalized growth: 1.08 (inactive)
Locus YGL240W, strain doc1, stronger effect = lower value
  normalized growth: 0.696 (active)
Locus YGL248W, strain PDE1, stronger effect = lower value
  normalized growth: 1.02 (inactive)
Locus YGL253W, strain hxk2, stronger effect = lower value
  normalized growth: 0.738 (active)
Locus YGR078C, strain PAC10, stronger effect = lower value
  normalized growth: 1.01 (inactive) and 1.07 (inactive)
Locus YGR135W, strain pre9, stronger effect = lower value
  normalized growth: 0.942 (inactive)
Locus YGR252W, strain gcn5, stronger effect = lower value
  normalized growth: 0.924 (inactive)
Locus YHR013C, strain ard1, stronger effect = lower value
  normalized growth: 0.878 (inactive)
Locus YHR027C, strain rpn1, stronger effect = lower value
  normalized growth: 0.756 (active)
Locus YHR030C, strain SLT2, stronger effect = lower value
  normalized growth: 1.03 (inactive) and 0.713 (active)
Locus YHR079C, strain IRE1 (second series), stronger effect = lower value
  normalized growth: 1 (inactive)
Locus YHR079C, strain IRE1, stronger effect = lower value
  normalized growth: 0.951 (inactive)
Locus YHR094C, strain hxt1, stronger effect = lower value
  normalized growth: 1.05 (inactive)
Locus YHR129C, strain ARP1, stronger effect = lower value
  normalized growth: 1.02 (inactive)
Locus YHR142W, strain chs7, stronger effect = lower value
  normalized growth: 0.582 (active)
Locus YHR200W, strain rpn10, stronger effect = lower value
  normalized growth: 0.985 (inactive)
Locus YIL066C, strain RNR3, stronger effect = lower value
  normalized growth: 0.992 (inactive)
Locus YIL073C, strain SPO22, stronger effect = lower value
  normalized growth: 0.917 (inactive)
Locus YIL125W, strain kgd1, stronger effect = lower value
  normalized growth: 0.986 (inactive)
Locus YIR030C, strain dcg1, stronger effect = lower value
  normalized growth: 1.02 (inactive)
Locus YJL092W, strain hpr5, stronger effect = lower value
  normalized growth: 0.609 (active)
Locus YJL095W, strain BCK1 (second series), stronger effect = lower value
  normalized growth: 0.482 (active)
Locus YJL095W, strain BCK1, stronger effect = lower value
  normalized growth: 0.916 (inactive) and 0.755 (active)
Locus YJL115W, strain asf1, stronger effect = lower value
  normalized growth: 0.321 (active)
Locus YJL129C, strain trk1, stronger effect = lower value
  normalized growth: 0.306 (active)
Locus YJL134W, strain LCB3, stronger effect = lower value
  normalized growth: 1.04 (inactive)
Locus YJL154C, strain vps35, stronger effect = lower value
  normalized growth: 1.05 (inactive)
Locus YJL164C, strain tpk1, stronger effect = lower value
  normalized growth: 0.735 (active)
Locus YJL166W, strain qcr8, stronger effect = lower value
  normalized growth: 0.858 (active)
Locus YJL168C, strain set2, stronger effect = lower value
  normalized growth: 1.05 (inactive)
Locus YJL187C, strain SWE1 (second series), stronger effect = lower value
  normalized growth: 0.968 (inactive)
Locus YJL187C, strain SWE1, stronger effect = lower value
  normalized growth: 0.997 (inactive)
Locus YJR043C, strain POL32, stronger effect = lower value
  normalized growth: 0.779 (active)
